The results in this text go back to PubChem BioAssay (Tox21).

Inconclusive results are not listed. A number with no mark means an inactive call. Active and inactive are the calls of the source. The call rests on the fitted dose curve; in most records, active means well fitted cell-killing curve with a large enough effect in the repeat runs; inconclusive means weak or mixed curves, or effect the other way; inactive means flat fitted curve, though single readings scatter.
On the % scale 0 is the no-effect control and ±100 the full control effect; potency means the concentration at half of the fitted maximal effect.

A short description of this test: qHTS RealTime-Glo MT Cell Viability Assay in HEK293 cells - 16 hour (AID 1224872). Further: nearly all actives have a fitted effect of over 50% in size. On activity change, negative = cytotoxicity: top concentration of the series differs between compounds. The conditions noted are these: RealTime-Glo luminescence; series mostly up to 76.8 µM; activity change, negative = cytotoxicity: at the top concentration. The source says: National Center for Advancing Translational Sciences [NCATS]
NIH Chemical Genomics Center [NCGC]
U.S. Environmental Protection Agency [EPA]
National Institutes of Environmental Health Sciences [NIEHS]
National Toxicology Program [NTP]
U.S. Food and Drug Administration [FDA]
Measure of cell viability is critical in the cell-base assay. Analysis of cell viability is necessary for the characterization of cell responses to cytotoxic drugs and environmental stress. A RealTime-Glo MT Cell Viability Assay to monitor cell viability in real time of continues cell culture during 40 hours of compound treatment was used to screen Tox21 10K library compounds in Hek293 cells. The RealTime-Glo MT Cell Viability Assay is a nonlytic, homogeneous, bioluminescent method to measure cell viability in real time using a simple, plate-based method. The assay involves adding NanoLuc luciferase and a cell-permeant prosubstrate to cells in culture. Viable cells reduce the proprietary prosubstrate to generate a substrate for NanoLuc luciferase. This substrate diffuses from cells into the surrounding culture medium, where it is rapidly used by the NanoLuc Enzyme to produce a luminescent signal. The signal correlates with the number of viable cells, making the assay well suited for cytotoxicity studies.
Tox21 Assay Protocol Summary:
The mixture of Hek293 cell suspension and reagents were dispensed at 600cells/6 ul/well in 1536-well tissue culture treated black solid bottom plates using a Multidrop dispenser. After the assay plates were incubated at a 37 C/5% CO2 incubator for 5 hours, 23 nL of compounds dissolved in DMSO, positive and negative controls was transferred to the assay plate by a pintool work station. The plates were incubated at 37 C for 40 hours. The luminescence intensity were measured at 0h, 8h, 16h, 24h, 32h and 40h time points using ViewLux plate reader during compound treatment.
Consider `CC1(C)CO[C@@H](CC(=O)O)CN1`, for which the “activity change, negative = cytotoxicity” value was 2.53% [at 35.3 µM].
Consider `CN1CC(=O)NC1=N`, for which the “activity change, negative = cytotoxicity” value was 17.6% [at 35.3 µM].
The same measure, in the same setting: as for `N=C(N)c1ccc2cc(OC(=O)c3ccc(N=C(N)N)cc3)ccc2c1`, the figure is 3.68% [at 35.3 µM].
On to `N=c1nc(N2CCCCC2)cc(N)n1O`, for which the “activity change, negative = cytotoxicity” value was 6.42% [at 35.3 µM].
On the same count and under the same terms, as for `CCOC(=O)c1c(C)n(C)c2ccc(O)cc12`, the figure is -20.5% [at 35.3 µM]; as for `CCN(CC)CCNC(=O)c1cc(S(C)(=O)=O)ccc1OC`, 2.88% [at 35.3 µM].
The same measure, in the same setting: as for `CCO[Si](CCC1CCC2OC2C1)(OCC)OCC` (stereo not given), the figure is 8.22%; as for `CCCCCCCCCCCC`, 16.6%; as for `CC(C)(CC(=O)O)C(=O)O`, -0.0426%.
For the compound `CN1CCC(=C2c3ccccc3CC(=O)c3sccc32)CC1`, the “activity change, negative = cytotoxicity” value is -18.4% [at 35.3 µM].
Still for that read-out and setting: as for `CCCCCCCCCCCCCC=O`, the figure is 1.71% [at 6.97 µM].
With `CN(C)CCCSc1ccccc1NC(=O)/C=C/c1ccccc1`, the “activity change, negative = cytotoxicity” value was -20.2% [at 35.3 µM].
The same measure, in the same setting: under `NCCc1cnc[nH]1` stands -0.906% [at 35.3 µM]; under `Cc1[nH]c(=O)c(C#N)cc1-c1ccc2nccn2c1`, 3.14% [at 35.3 µM]; under `Cc1cccc(C)c1NC(=O)C(C)N` (stereo not given), 9.24% [at 35.3 µM].
As for `Cc1nc2c([nH]1)c(=O)n(C)c(=O)n2Cc1ccco1`, the “activity change, negative = cytotoxicity” value is -1.5% [at 35.3 µM].
On to `CCC(=O)OC(C)c1ccccc1` (stereo not given), for which the “activity change, negative = cytotoxicity” value was -6.82%.
Turning to `O=C1CCCC(=O)C1`, the “activity change, negative = cytotoxicity” value was 3.13%.
On the same count and under the same terms, under `CCOC(=O)CC(C)=O` stands 11.2%.
As to `CC(C)NC(=O)NC(C)C`, the “activity change, negative = cytotoxicity” value was 7.6%.
Take `C[N+](C)(C)CCCCCC[N+](C)(C)C`: the Potency result is “inactive”.
As to `CCCCCCCCCCCCCCCCC`, the “activity change, negative = cytotoxicity” value was 4.38%.
In the case of `CC(=O)N(CC(O)CO)c1c(I)c(C(=O)NCCO)c(I)c(C(=O)NCC(O)CO)c1I` (stereo not given), the “activity change, negative = cytotoxicity” value was 1.36% [at 35.3 µM].
Consider `CC(=O)c1ccccc1O`, for which the “activity change, negative = cytotoxicity” value was 5.03%.
With `C/C=C(\C)C#N`, the “activity change, negative = cytotoxicity” value is -3.46%.
Regarding `CCn1nc(C(=O)O)c(=O)c2cc3c(cc21)OCO3`, the “activity change, negative = cytotoxicity” value was -0.356% [at 35.3 µM].
With `CCS(=O)(=O)c1ccc(OC)c(C(=O)OC)c1`, the “activity change, negative = cytotoxicity” value was 10.1% [at 35.3 µM].
For `CCSC(=O)N(CC(C)C)CC(C)C`, the “activity change, negative = cytotoxicity” value was 2.1%.
On to `CCCCNC(=O)NCCCC`, for which the “activity change, negative = cytotoxicity” value is -0.345%.
As to `N=C(N)c1ccccc1`, the “activity change, negative = cytotoxicity” value is -0.949%.
On the same count and under the same terms, as for `CC1=CC(C)C(C=O)CC1` (stereo not given), the figure is -3.06%; as for `CC(=O)Nc1ccc(S(N)(=O)=O)cc1`, 16.4%.
With `OCCOc1ccc(OCCO)cc1`, the “activity change, negative = cytotoxicity” value was 18.4%.
On the same count and under the same terms, as for `O=C(O)CCCl`, the figure is 8.93%; as for `CCO/C([O-])=N/c1c[n+](N2CCOCC2)no1`, 7.05% [at 35.3 µM]; as for `Cc1sccc1Br`, 5.71% [at 35.3 µM].
Regarding `COc1ccc(CCN(C)CCCC(C#N)(c2cc(OC)c(OC)c(OC)c2)C(C)C)cc1OC` (stereo not given), the Potency is 10.7 µM (active).
Regarding `N[C@H]1CN(c2c(F)cc3c(=O)c(C(=O)O)cn(C4C[C@H]4F)c3c2Cl)CC12CC2` (stereo not given in full), the “activity change, negative = cytotoxicity” value was -1.81% [at 35.3 µM].
Turning to `ClC(Cl)(Br)Br`, the “activity change, negative = cytotoxicity” value was 1.83%.
Take `N[C@H](C(=O)O)c1ccc(O)cc1`: the activity change, negative = cytotoxicity is 4.17% [at 15.8 µM].
